# According to the OligoGym collection:
# Biological target: COX10
# Assay: pooled miR-30 sensor sort-seq; sequence = guide strand
# Conditions: shRNA
# Also: reference of the scale not given here.
row,Sequence,sensor-assay potency score (higher = more potent)
1,TTGAAATGAGGAAACTGCCAGG,-0.59
2,TCTGCGTCCACGTAGAAGCGGA,-0.792
3,TTCGTTTATAATCTTGTTCTAA,0.241
4,TGATTGGATGTTATCTACCTAC,-0.498

# Biological target: COX19
# Assay: as above
# Conditions: shRNA
row,Sequence,sensor-assay potency score (higher = more potent)
1,TATTGTTATGAAGACACTTCAT,0.108
2,TTCCACTAGTCAAGTCTCCAAA,-0.858
3,TAAAGCTTTTACATTCACCTAA,0.0153
4,TTCACCTAAGTGATCCAGCGGG,-0.488
5,TTTTACATTCACCTAAGTGATC,-1.57
6,TAAATATTCTTTTGATTCCTTT,-0.553
7,ATGAATTTCTCTTTAAAGCTTT,-0.368
8,ATTGTTATGAAGACACTTCATG,-0.941
9,ATTATTGTTATGAAGACACTTC,0.267
10,TAGTCAAGTCTCCAAATCCCAG,-1.71
11,TTCTGCACAAAGCATTTTCAAA,-1.5
12,ATCAATTTTCTCTCCATCCTGC,0.0848

# Biological target: COX4I2
# Assay: as above
# Conditions: shRNA
row,Sequence,sensor-assay potency score (higher = more potent)
1,TCTCATTGAACTGGAGCCGGTA,-1.09
2,TCAGCGTTGAGTTCTGTGCAGA,-0.281
3,TTCCTCAGCACCAAGCTCCAGG,-0.515
4,TTCATCTCCGCAAAGGTCTCAT,-0.117
5,TCGTCCGTCAAGGTGATCGGCT,-1.37
6,TTGAGTTCTGTGCAGAAGGGCT,-0.914
7,TGAAGAAGAAGACACAACCCAT,-0.804
8,AAAGGTCTCATTGAACTGGAGC,-0.86
9,TTCATGTCCAGCATGCGCTGCA,0.312
10,TAGGGGGACATCTTCCCCCCAC,-1.04
11,TCCACCTTTCCTCAGCACCAAG,-2.06
12,TTCTTCTCATAGTCCCAGCGGG,-0.678

# Biological target: COX6B2
# Assay: as above
# Conditions: shRNA
row,Sequence,sensor-assay potency score (higher = more potent)
1,TAGTCCAGGAAGTTCTGGTAGC,-0.67
2,TTCCAGCTCTCCACCCAGCTGA,-0.84
3,TACGGATCTGGTTCTGGCTGGG,-0.241
4,TTCTTGATCTGCTCGTTCCAGC,-0.0146
5,TAGTACTCGCAGGGCTGCGTGC,-1.22
6,TACACGCGGAAATAGTACTCGC,-0.697
7,TCGTTCCAGCTCTCCACCCAGC,-1.49
8,TGGTAGTCCAGGAAGTTCTGGT,-0.611
9,TTACGGATCTGGTTCTGGCTGG,0.238
10,TGATCTGCTCGTTCCAGCTCTC,-0.561
11,TCCCGTTCTTGATCTGCTCGTT,-0.329
12,TTGATCTGCTCGTTCCAGCTCT,-0.259
